High-throughput results (PubChem BioAssay)
HP1b chromo inh: blocks HP1-beta chromodomain binding to methylated histone tails; P83916; AlphaScreen HP1-beta / biotin-H3K9me3 peptide binding; Potency, µM (series often up to 114 µM), usual class: inhibitors; actives 0.56% (n = 390,000); AID 540317; also: nearly all actives have a fitted effect of over 70% in size
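HP1-beta protein (50 nM final) preincubated 30 min at room temperature with biotinylated H3(1-18)K9me3 peptide (50 nM) in PBS pH 7.4, 0.01% Tween-20, then compound added for 30 min. AlphaScreen streptavidin donor/nickel chelate acceptor beads (10 ug/mL final), 30 min dark, luminescence read.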
JMJD2A Tudor: blocks the human JMJD2A Tudor domain | AlphaScreen JMJD2A-Tudor / H3K4me3 peptide binding | Potency, µM (titrated, usually from 114 µM), usual class: inhibitors | O75164 | AID 504339 | actives 4.4% (n = 390,000); also: nearly all actives have a fitted effect of over 50% in size
G9a inh: G9a (human) methyltransferase inhibition; Q96KQ7; G9a H3K9 monomethylation, AlphaScreen, 2 h; actives 8.8% (n = 350,000); Potency, µM (series often up to 102 µM), hits mostly inhibitors; also: nearly all actives have a fitted effect of over 75% in size
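AlphaScreen read-out: biotin-H3K9 peptide (500 nM) methylation by 20 nM enzyme with 20 uM SAM, 2 h at room temperature after 15 min compound preincubation; anti-monomethyl H3K9 antibody plus donor/acceptor beads, 10 min dark.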
Sfp inh: inhibitors of Bacillus subtilis Sfp phosphopantetheinyl transferase; Biochemical Sfp PPTase activity, qHTS; Potency, µM, hits mostly inhibitors; actives 3.5% (n = 310,000);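 also: the enzyme is Sfp with the accession as filed and its product quenches rhodamine fluorescence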
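Step 1, compound plus 15 nM Sfp-PPTase, 15 min, room temperature. Step 2, add rhodamine-CoA (5 uM) and BHQ-2-YbbR (12.5 uM). Step 3, read 525/598 nm fluorescence at 0 and 30 min.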
L3MBTL1 block: L3MBTL1 (human) inhibition. Q9Y468. actives 0.66% (n = 230,000). AlphaScreen L3MBTL1–H3K9me1 peptide binding. AID 485360. Potency, µM (highest dose often 57.1 µM), hits mostly inhibitors; also: nearly all actives have a fitted effect of over 60% in size
Target sequence (Q9Y468 whole entry, looked up): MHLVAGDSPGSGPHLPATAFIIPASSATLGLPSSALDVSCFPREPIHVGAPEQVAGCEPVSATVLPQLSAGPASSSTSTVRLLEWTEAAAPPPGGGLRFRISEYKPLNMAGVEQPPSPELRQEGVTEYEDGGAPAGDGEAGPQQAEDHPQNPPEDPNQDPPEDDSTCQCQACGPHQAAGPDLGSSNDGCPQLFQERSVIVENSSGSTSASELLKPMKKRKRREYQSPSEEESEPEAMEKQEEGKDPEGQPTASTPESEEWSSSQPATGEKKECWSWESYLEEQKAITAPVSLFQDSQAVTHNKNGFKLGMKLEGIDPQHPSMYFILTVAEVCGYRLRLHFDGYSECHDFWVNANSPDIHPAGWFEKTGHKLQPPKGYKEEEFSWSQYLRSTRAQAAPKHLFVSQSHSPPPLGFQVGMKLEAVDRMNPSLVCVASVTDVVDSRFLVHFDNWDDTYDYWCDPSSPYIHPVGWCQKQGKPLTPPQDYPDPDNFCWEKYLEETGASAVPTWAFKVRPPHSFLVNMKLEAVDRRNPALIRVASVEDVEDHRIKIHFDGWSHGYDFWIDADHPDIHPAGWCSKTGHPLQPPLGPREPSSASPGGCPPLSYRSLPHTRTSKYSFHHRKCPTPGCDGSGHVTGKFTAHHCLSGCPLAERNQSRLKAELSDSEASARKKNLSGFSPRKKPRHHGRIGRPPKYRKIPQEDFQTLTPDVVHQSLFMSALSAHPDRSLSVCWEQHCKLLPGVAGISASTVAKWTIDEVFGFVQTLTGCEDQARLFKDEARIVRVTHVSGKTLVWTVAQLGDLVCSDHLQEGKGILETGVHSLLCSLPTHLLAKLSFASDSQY
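AlphaScreen proximity signal between nickel-chelate acceptor and streptavidin donor beads (final 10 ug/mL) reports binding of 50 nM L3MBTL1 to 75 nM biotin-H3 K9me1 peptide; complex incubated with compounds 30 min at room temperature; cefsulodin titration as control.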
BAZ2B inh: BAZ2B (human) inhibition | Q9UIF8 | AlphaScreen BAZ2B-H3K14Ac peptide displacement | Potency, µM (top dose mostly 114 µM), hits mostly inhibitors | actives 4.4% (n = 360,000); also: nearly all actives have a fitted effect of over 60% in size
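AlphaScreen luminescence quantifies BAZ2B engagement of H3K14Ac peptide; the protein and biotinylated peptide are both at 50 nM final, buffer PBS pH 7.4 with 0.01% Tween-20, all steps at room temperature.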
A number is an active result; ! = not active in a repeat; [ ] = another dose, or the depositor's remark. Hits are enriched below; roughly 12% of the tested compounds scored in any of these assays. Calls follow the shape of the dose curve; as a rule, active = well fitted curve in the direction sought with a large enough effect; inconclusive = small, poorly fitted or top-dose-only effect, or another doubt; inactive = no such curve, though single readings can be large; an effect the other way counts as inactive or inconclusive.

For COc1ccc(C(C#N)=C2C=CC(=NO)C(C)=C2Cl)cc1 the results were HP1b chromo inh inconclusive and JMJD2A Tudor 8.91µM.
O=S(=O)(c1ccc(Br)cc1)N1CCOCC1 was read as HP1b chromo inh inactive and JMJD2A Tudor inactive.
`CC[n+]1c(/C=C/C=C2/N(C)c3ccccc3C2(C)C)sc2ccccc21` gave G9a inh 8.9µM.
Screening O=C(CCSCc1cccc(Cl)c1)N1CCN(c2ccc(Cl)cc2)CC1 returned HP1b chromo inh inactive, JMJD2A Tudor inactive, G9a inh inactive and BAZ2B inh inactive.
CC(=O)c1sc2nc(-c3ccco3)ccc2c1N was read as HP1b chromo inh inconclusive, JMJD2A Tudor 79µM, Sfp inh 22µM, L3MBTL1 block inactive and BAZ2B inh 50µM.
For O=c1cc(CSc2ccc(Cl)cc2)nc(-c2ccccn2)[nH]1 the results were HP1b chromo inh inactive, JMJD2A Tudor 79.4µM, G9a inh inactive, Sfp inh inactive and BAZ2B inh 28.2µM.
CCCCn1c(=O)c2oc3ccccc3c2n(CC(=O)Nc2cccc(Cl)c2)c1=O was read as HP1b chromo inh inactive, JMJD2A Tudor inactive, G9a inh inactive and BAZ2B inh inactive.
`O=C1C(=O)c2ncccc2-c2cccnc21` gave G9a inh inactive[2.33 µM] and Sfp inh 0.631µM.
For CC1S/C(=N/N=C2CCCCC2)NC1=O (stereo not given) the results were HP1b chromo inh inactive, JMJD2A Tudor inconclusive, G9a inh inactive, Sfp inh inactive, L3MBTL1 block inactive and BAZ2B inh 50µM.
For CCOC(=O)C1CCCN(S(=O)(=O)c2ccc3ccccc3c2)C1 (stereo not given) the results were HP1b chromo inh inactive, JMJD2A Tudor inactive, G9a inh inactive[12.7 µM], Sfp inh inactive and BAZ2B inh inactive.
`Cc1nc2ccccn2c1C(=O)NNC(=O)Nc1ccccc1` gave HP1b chromo inh inactive, JMJD2A Tudor inactive, G9a inh 50.1µM, Sfp inh inactive and BAZ2B inh inactive.
`Cc1c(C(=O)Nc2ccc(Nc3ccccc3)cc2)cccc1[N+](=O)[O-]` gave HP1b chromo inh inactive, JMJD2A Tudor inconclusive, G9a inh 40µM, Sfp inh inactive and BAZ2B inh inconclusive.
COc1cc(CCC(=O)NCc2ccc3c(c2)CCN3C(=O)c2cccc(C)c2)cc(OC)c1OC was read as HP1b chromo inh inactive, JMJD2A Tudor inactive, G9a inh inactive and BAZ2B inh inactive.
For Cc1nc(NC(=O)c2ccco2)sc1-c1csc(Nc2ccc(Cl)cc2)n1 the results were HP1b chromo inh inactive, JMJD2A Tudor inconclusive, G9a inh inactive[0.501 µM], Sfp inh inactive, L3MBTL1 block inactive and BAZ2B inh inconclusive.
`Cc1cccc(N2C(=O)CC(SC(=Nc3ccccc3)Nc3ccccc3)C2=O)c1` (stereo not given) gave HP1b chromo inh inactive, JMJD2A Tudor inactive, G9a inh inactive, Sfp inh inactive, L3MBTL1 block inactive and BAZ2B inh inactive.
Screening COC(=O)c1ccc(CSc2nc3scc(-c4cccs4)c3c(=O)[nH]2)o1 returned HP1b chromo inh inactive, JMJD2A Tudor 44.7µM, G9a inh inconclusive, Sfp inh 56.2µM and L3MBTL1 block inconclusive.
Screening CC(C)c1cc(C(=O)NC(C)c2ccccc2)no1 (stereo not given) returned HP1b chromo inh inactive, JMJD2A Tudor inactive, G9a inh inactive and BAZ2B inh inactive.
`CCCCC1=CC2=CC(=O)C(C)(OC(=O)CC)C(=O)C2=CN1CCc1ccccn1` (stereo not given) gave HP1b chromo inh inactive, JMJD2A Tudor inactive, G9a inh inactive, Sfp inh inactive and BAZ2B inh inactive.
`CCOC(=O)C1CCCN(Cc2ccc(OCc3ccccc3)cc2)C1` (stereo not given) gave HP1b chromo inh inconclusive, JMJD2A Tudor inconclusive, Sfp inh inactive, L3MBTL1 block inactive and BAZ2B inh inactive.
`CCOC(=O)c1c(C)[nH]c(N=Nc2ccc(OC)cc2)c1C` gave HP1b chromo inh inconclusive, JMJD2A Tudor 56µM, G9a inh 28µM, Sfp inh 50µM and BAZ2B inh 40µM.
CC1(C)CNc2cc(N)ccc2S1 was read as HP1b chromo inh inconclusive, JMJD2A Tudor 45µM, G9a inh 3.5µM, Sfp inh inactive, L3MBTL1 block inconclusive and BAZ2B inh 45µM.
For Cc1cccc(OCc2nc(CC(=O)Nc3ccc(C)c(C)c3)cs2)c1 the results were HP1b chromo inh inactive, JMJD2A Tudor inactive, G9a inh inactive and BAZ2B inh inactive.
`CCOC(=O)c1ccc(N2Cc3ccccc3C2)cc1O` gave HP1b chromo inh inactive, JMJD2A Tudor inactive, G9a inh inconclusive, Sfp inh inactive and BAZ2B inh inactive.
`COC(=O)c1ccccc1NC(=O)CC(=O)Nc1ccccc1C(=O)OC` gave HP1b chromo inh inactive, JMJD2A Tudor inactive, G9a inh inactive[2.33 µM], Sfp inh inactive and BAZ2B inh inactive.
For O=C(N/N=C/c1ccoc1)c1ccccc1O the results were HP1b chromo inh inactive, JMJD2A Tudor inactive, G9a inh inactive, Sfp inh inactive and BAZ2B inh inconclusive.
CNC(=S)N/N=C/c1cc(Br)cc(Br)c1O was read as HP1b chromo inh inconclusive, JMJD2A Tudor 32µM, G9a inh inactive, Sfp inh inactive, L3MBTL1 block 2µM and BAZ2B inh 3.2µM.
Screening O=c1c(-c2cccs2)nc2cncnc2n1Cc1ccc(F)cc1 returned G9a inh inactive[0.501 µM] and Sfp inh inactive.
`CCNc1ncc2nc(-c3ccc(Cl)cc3)c(=O)n(C)c2n1` gave G9a inh inactive[0.501 µM] and Sfp inh inactive.
`COc1ccc(Br)cc1CN1CCN(C(=O)c2ccco2)CC1` gave HP1b chromo inh 31.6µM, JMJD2A Tudor 7.08µM, G9a inh 10µM, Sfp inh inconclusive and BAZ2B inh 28.2µM.
Screening Cc1ccc(/C=[N+](\[O-])c2ccc(N(C)C)cc2)c2nsnc12 returned HP1b chromo inh 28µM, JMJD2A Tudor 25µM, G9a inh 8.9µM, Sfp inh inactive, L3MBTL1 block inconclusive and BAZ2B inh 32µM.
Cn1cccc1/C=C1\CC(C(C)(C)C)C/C(=C\c2cccn2C)C1=O (stereo not given) was read as HP1b chromo inh inconclusive, JMJD2A Tudor 39.8µM, G9a inh inconclusive, Sfp inh inactive and BAZ2B inh 28.2µM.
For O=C(C1CCCCC1)N1CCCC(c2nc3c(nnn3Cc3ccccc3)c(=O)[nH]2)C1 (stereo not given) the results were HP1b chromo inh inactive, JMJD2A Tudor inactive, G9a inh inactive, Sfp inh inactive, L3MBTL1 block inactive and BAZ2B inh inactive.
